The results in this text go back to the supplement of paper PMC10849652.

Targets with a hit are over-represented here; the source holds about 8,800 in all. About 0.5% of all pairs of compound and target were hits. A number with no mark means an inactive call.

What all share (assay): log2 fold change, soluble protein after heating vs DMSO (PISA); higher = thermal stabilisation; K562 lysate, 10 uM; active = over 0.2 and 3.5 SD of the protein, either way, in both replicates (recomputed)
Compound in assay [1]: NCC(=O)Nc1ccc(-n2nc(C(F)(F)F)cc2-c2ccc3c(ccc4ccccc43)c2)cc1
The procedure, abridged:
(§1)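 Log-two fold change in thermal stability relative to solvent controls is reported from duplicates. For each sample, crude K562 extract from dounce-homogenised pellets in PBS pH 7.4 with 1 mM MgCl2, at 1 mg/mL protein, was treated with 10 μM compound for 30 min. Aliquots heated for 3 min across 48°C-58°C were pooled, brought to 0.5% NP-40 at 4°C and cleared at 21,000xg for 90 min. The supernatant was quantified by TMTpro 16plex LC-MS/MS with channel sums equalised.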

Compound in another assay: O=C(CCCCCCC(=O)Nc1ccccc1)NO [vorinostat]
The procedure, abridged: as §1

Compound in the next assay: O=C(O)c1ccc2c(c1)nc(Nc1cccc(Cl)c1)c1ccncc12 [silmitasertib]
The procedure, abridged:
as §1

Compound in assay [2]: O=C1NC(=O)C(c2cnc3ccccn23)=C1c1cn2c3c(cc(F)cc13)CN(C(=O)N1CCCCC1)CC2
The procedure, abridged:
as §1

Compound in a further assay: c1cn2cc(-c3ccc4cn[nH]c4c3)nc(Nc3ccc(N4CCOCC4)cc3)c2n1 [entospletinib]
The procedure, abridged: as §1

Chain of UniProt Q13586 (Q13586 whole entry, looked up): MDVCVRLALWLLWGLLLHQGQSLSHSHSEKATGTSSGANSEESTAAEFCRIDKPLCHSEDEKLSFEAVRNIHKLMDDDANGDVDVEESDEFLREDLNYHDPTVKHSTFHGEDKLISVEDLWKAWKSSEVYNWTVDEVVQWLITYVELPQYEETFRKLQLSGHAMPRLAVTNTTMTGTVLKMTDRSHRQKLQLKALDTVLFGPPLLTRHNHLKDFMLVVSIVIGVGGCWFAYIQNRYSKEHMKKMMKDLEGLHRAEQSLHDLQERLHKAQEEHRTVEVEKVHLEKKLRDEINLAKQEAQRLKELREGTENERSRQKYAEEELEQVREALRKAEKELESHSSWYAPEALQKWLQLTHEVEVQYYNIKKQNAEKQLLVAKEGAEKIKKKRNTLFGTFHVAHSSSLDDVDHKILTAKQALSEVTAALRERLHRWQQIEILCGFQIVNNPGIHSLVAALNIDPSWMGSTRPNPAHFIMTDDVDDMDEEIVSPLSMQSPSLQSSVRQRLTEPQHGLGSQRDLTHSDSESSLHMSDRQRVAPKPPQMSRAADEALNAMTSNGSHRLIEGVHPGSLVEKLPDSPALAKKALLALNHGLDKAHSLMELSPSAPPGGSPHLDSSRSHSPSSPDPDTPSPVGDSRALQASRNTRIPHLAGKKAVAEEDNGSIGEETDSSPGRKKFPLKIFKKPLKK
Chain of UniProt O60906 (O60906 whole entry, looked up): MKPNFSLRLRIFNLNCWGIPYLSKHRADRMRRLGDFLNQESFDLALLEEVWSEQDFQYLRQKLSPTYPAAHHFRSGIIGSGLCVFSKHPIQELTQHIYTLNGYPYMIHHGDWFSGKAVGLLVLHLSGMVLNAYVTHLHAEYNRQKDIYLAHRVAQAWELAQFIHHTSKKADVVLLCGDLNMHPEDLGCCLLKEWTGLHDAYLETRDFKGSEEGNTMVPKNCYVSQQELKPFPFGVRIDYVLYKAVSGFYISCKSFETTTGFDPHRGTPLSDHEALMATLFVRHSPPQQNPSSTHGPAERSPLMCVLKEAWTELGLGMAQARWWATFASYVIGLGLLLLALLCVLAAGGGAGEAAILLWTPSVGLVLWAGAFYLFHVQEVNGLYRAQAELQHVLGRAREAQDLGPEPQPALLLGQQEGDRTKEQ
Chain of UniProt Q8IVJ1 (Q8IVJ1 whole entry, looked up): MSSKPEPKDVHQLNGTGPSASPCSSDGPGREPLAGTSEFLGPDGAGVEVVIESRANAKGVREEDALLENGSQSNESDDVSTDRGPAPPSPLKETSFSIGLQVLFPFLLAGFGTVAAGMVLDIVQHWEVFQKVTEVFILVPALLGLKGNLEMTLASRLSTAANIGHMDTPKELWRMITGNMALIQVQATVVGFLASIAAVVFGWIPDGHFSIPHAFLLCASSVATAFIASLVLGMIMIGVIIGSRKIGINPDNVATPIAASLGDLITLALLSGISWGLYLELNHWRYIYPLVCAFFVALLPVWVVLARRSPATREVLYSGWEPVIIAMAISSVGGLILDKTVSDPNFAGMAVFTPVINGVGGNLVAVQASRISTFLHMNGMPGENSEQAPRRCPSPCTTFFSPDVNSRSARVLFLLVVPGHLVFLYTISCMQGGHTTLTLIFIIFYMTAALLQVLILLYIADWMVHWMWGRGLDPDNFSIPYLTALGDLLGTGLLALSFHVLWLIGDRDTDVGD
Chain of UniProt O75182 (O75182 whole entry, looked up): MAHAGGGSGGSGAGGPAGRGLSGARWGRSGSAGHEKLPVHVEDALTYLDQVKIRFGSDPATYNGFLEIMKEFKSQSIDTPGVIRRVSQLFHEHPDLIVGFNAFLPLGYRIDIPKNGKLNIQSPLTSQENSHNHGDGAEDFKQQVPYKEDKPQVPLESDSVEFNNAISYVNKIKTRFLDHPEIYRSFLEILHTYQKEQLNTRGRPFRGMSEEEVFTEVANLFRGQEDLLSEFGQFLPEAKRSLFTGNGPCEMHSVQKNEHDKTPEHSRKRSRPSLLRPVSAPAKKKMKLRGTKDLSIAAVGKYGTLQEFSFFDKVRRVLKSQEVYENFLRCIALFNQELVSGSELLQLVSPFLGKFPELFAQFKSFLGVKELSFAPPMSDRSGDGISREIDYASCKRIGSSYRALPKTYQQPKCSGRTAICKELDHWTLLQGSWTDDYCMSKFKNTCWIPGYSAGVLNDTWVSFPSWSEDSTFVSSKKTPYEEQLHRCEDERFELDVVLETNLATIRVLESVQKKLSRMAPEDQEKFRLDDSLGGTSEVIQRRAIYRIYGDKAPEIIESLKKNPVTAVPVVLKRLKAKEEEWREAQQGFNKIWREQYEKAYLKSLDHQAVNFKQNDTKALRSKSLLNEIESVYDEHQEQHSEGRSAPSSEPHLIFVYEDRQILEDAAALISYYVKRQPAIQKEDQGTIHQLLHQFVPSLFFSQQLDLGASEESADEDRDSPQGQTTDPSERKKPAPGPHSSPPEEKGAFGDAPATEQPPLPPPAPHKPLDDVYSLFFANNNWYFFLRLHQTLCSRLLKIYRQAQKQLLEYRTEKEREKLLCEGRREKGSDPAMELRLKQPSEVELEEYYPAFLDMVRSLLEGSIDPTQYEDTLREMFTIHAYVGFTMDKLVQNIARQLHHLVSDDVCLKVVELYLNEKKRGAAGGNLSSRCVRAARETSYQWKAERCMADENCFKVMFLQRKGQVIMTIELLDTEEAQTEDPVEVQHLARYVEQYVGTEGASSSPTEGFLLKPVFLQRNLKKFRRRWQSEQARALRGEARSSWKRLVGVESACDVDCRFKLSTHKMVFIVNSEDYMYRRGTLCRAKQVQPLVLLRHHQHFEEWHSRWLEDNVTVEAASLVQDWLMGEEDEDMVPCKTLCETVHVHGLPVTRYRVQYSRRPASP
Chain of UniProt O15198 (O15198 whole entry, looked up): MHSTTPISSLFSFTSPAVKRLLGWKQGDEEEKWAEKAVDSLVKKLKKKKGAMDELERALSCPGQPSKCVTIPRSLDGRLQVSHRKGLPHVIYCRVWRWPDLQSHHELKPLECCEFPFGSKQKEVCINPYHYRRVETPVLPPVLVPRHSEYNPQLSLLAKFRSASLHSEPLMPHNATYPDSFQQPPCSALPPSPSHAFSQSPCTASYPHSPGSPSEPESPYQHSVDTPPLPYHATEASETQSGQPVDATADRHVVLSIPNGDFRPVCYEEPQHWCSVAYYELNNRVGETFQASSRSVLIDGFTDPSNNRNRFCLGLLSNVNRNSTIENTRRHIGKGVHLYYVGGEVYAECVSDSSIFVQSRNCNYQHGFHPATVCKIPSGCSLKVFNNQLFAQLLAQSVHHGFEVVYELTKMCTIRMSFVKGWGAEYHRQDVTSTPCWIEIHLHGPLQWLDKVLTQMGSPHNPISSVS
Chain of UniProt Q9P289 (Q9P289 whole entry, looked up): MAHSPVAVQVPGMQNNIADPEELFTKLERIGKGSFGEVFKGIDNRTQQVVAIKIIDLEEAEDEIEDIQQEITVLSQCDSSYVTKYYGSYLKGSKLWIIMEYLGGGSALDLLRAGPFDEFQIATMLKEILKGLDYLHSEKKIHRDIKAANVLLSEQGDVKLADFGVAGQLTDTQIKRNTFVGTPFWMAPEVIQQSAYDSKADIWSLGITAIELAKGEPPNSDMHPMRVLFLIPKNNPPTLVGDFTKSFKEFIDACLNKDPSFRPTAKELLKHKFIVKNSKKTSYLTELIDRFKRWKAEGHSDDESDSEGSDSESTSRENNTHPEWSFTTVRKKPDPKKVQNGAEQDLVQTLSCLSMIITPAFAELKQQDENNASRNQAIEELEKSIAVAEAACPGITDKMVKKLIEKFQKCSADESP
Chain of UniProt O00161 (O00161 whole entry, looked up): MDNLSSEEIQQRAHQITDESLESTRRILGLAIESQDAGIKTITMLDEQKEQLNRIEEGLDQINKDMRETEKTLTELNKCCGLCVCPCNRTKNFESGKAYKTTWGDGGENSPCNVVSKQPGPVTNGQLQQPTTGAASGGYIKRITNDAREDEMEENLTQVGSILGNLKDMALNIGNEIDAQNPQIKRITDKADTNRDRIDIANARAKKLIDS
Chain of UniProt B2RUZ4 (B2RUZ4 whole entry, looked up): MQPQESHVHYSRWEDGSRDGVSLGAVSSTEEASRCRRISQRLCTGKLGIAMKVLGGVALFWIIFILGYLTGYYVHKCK
Chain of UniProt Q15527 (Q15527 whole entry, looked up): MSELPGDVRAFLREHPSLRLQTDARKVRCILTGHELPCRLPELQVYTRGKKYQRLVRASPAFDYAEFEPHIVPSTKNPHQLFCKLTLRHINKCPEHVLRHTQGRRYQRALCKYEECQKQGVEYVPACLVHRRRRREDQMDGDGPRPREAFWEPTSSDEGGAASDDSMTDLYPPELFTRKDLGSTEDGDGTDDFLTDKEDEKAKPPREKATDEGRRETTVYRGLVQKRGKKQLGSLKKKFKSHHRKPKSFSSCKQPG
Chain of UniProt O95793 (O95793 whole entry, looked up): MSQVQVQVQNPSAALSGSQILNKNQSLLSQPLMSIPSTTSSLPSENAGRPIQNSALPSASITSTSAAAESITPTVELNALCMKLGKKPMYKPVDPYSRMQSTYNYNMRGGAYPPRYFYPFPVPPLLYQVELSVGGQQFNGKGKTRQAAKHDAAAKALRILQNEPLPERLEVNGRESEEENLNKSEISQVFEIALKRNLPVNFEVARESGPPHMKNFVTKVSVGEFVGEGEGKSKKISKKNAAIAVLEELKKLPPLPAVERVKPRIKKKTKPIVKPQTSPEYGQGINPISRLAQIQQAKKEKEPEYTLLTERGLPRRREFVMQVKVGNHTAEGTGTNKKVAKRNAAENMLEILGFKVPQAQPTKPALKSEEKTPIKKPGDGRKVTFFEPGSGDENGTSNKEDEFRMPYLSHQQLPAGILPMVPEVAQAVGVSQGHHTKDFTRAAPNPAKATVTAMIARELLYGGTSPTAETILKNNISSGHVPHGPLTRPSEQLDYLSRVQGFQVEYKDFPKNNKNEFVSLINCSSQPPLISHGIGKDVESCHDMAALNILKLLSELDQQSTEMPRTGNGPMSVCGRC
Chain of UniProt Q8NHG7 (Q8NHG7 whole entry, looked up): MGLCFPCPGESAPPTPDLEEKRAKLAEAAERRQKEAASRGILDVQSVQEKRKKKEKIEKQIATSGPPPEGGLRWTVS

Regarding SNW1 (UniProt Q13573), the log2 fold change in assay [1] was 0.011; in the assay with vorinostat it was 0.224 (active); with silmitasertib, -0.003; in assay [2] it was -0.012; with entospletinib, 0.009.

With STAU1 isoform 3 (UniProt O95793), the log2 fold change with vorinostat is -0.076; with silmitasertib it was -0.103; in assay [2], -0.156.

As for SMAD9 (UniProt O15198), the log2 fold change is 0.007 in assay [1]; -0.436 (active) with vorinostat; 0.023 in the assay with silmitasertib; -0.012 in assay [2]; 0.017 with entospletinib.

With SNAP23 isoform 2 (UniProt O00161), the log2 fold change in assay [1] is 0.146; with vorinostat, -0.85 (active); with silmitasertib it was -0.028; with entospletinib it was -0.329.

Take SVIP (UniProt Q8NHG7): the log2 fold change in assay [1] was 0.023; with vorinostat, 0.171; in the assay with silmitasertib it was -0.041; in assay [2] it was -0.013; in the assay with entospletinib it was -0.012.

Consider STK24 (UniProt B4DR80), for which the log2 fold change in assay [1] was 0.023; in the assay with vorinostat, 0.029; in the assay with silmitasertib, -0.014; in assay [2], -0.033; with entospletinib, 0.001.

For the target SURF2 (UniProt Q15527), the figures for the log2 fold change (in assay [1]; in assay [2]; in the assay with entospletinib) were -0.01, 0.04 and 0.049, respectively.

Turning to TARDBP (UniProt K7EN94), the log2 fold change in assay [1] is 0.1; with entospletinib, -0.166.

On to SPAG1 (UniProt Q07617), for which the log2 fold change in assay [1] was 0.227; in assay [2], -0.061.

Take SZT2 (UniProt Q5T011): the log2 fold change in the assay with vorinostat was 1.2 (active); with silmitasertib, -0.081; in the assay with entospletinib it was -0.1.

As for TARBP2 (UniProt Q15633), the log2 fold change in assay [1] is -0.017; with vorinostat, -0.519 (active); in the assay with silmitasertib it was 0.024; in assay [2], -0.03; with entospletinib it was -0.002.

As to SLC12A6 isoform 2 (UniProt Q9UHW9), the log2 fold change with vorinostat was 0.17; with silmitasertib, -0.03; in assay [2], -0.064; with entospletinib, -0.114.

As for SLC25A44 (UniProt Q96H78), the log2 fold change in assay [1] is 0.13; with vorinostat, 0.025; in the assay with silmitasertib, -0.02; in assay [2], -0.056; with entospletinib, -0.026.

Turning to SIX5 (UniProt Q8N196), the log2 fold change with vorinostat is 0.162; in the assay with silmitasertib, -0.011; in assay [2], -0.097.

Turning to SLC27A2 (UniProt O14975), the log2 fold change in assay [1] was -0.108; with vorinostat it was -0.237; with silmitasertib, 0.08; in assay [2] it was 0.367; in the assay with entospletinib, -0.023.

On to TAF1B (UniProt Q53T94), for which the values for the log2 fold change (in assay [1]; in assay [2]; with entospletinib) were 0.673 (active), -0.044 and -0.026, respectively.

As for STK26 (UniProt Q9P289), the log2 fold change in assay [1] is -0.027; in the assay with vorinostat it was -0.032; with silmitasertib it was 0.035; in assay [2], -0.045; with entospletinib, -0.026.

As to SHB (UniProt Q15464), the log2 fold change with vorinostat is -0.356 (active); with silmitasertib it was 0.117; in assay [2], 0.044.

As for SMARCA4 isoform 4 (UniProt P51532), the log2 fold change in the assay with vorinostat was 0.166; with silmitasertib, -0.198; in assay [2] it was 0.119; in the assay with entospletinib it was -0.083.

Turning to TAOK2 (UniProt Q9UL54), the log2 fold change is 0.015 in assay [1], -0.051 in assay [2] and 0.01 in the assay with entospletinib.

SYK (UniProt P43405): the log2 fold change is 0.135 in assay [1]; -0.138 with vorinostat; 0.053 with silmitasertib; 0.016 in assay [2]; -0.079 with entospletinib.

Regarding SLC41A1 (UniProt Q8IVJ1), the log2 fold change was 0.06 in the assay with vorinostat, -0.063 in the assay with silmitasertib, -0.37 (active) in assay [2] and 0.007 with entospletinib.

For STK4 (UniProt Q13043), the log2 fold change was 0.054 in assay [1]; -0.134 in the assay with vorinostat; 0.024 with silmitasertib; 0.041 in assay [2]; 0.047 with entospletinib.

With STK38L (UniProt Q9Y2H1), the log2 fold change with vorinostat is -0.162; with silmitasertib, 0.184; in assay [2], 0.022; in the assay with entospletinib it was 0.043.

Take SLC30A9 (UniProt Q6PML9): the log2 fold change in assay [1] was -0.109; with vorinostat, 0.071; with silmitasertib, -0.058; in assay [2], 0.004; with entospletinib, -0.027.

Turning to SLC39A13 (UniProt Q96H72), the log2 fold change with vorinostat was -0.064; with silmitasertib, -0.092.

Take SIN3B (UniProt O75182): the log2 fold change was 0.195 in assay [1], 0.559 in assay [2] and -0.089 with entospletinib.

With SH3GL1 (UniProt Q99961), the log2 fold change was -0.012 in assay [1]; -0.245 (active) in the assay with vorinostat; 0 in the assay with silmitasertib; 0.009 in assay [2]; -0.004 with entospletinib.

Take SPA17 (UniProt Q15506): the log2 fold change in assay [1] is 0.049; in assay [2] it was 0.022; in the assay with entospletinib it was -0.025.

With SPATA5L1 (UniProt Q9BVQ7), the log2 fold change in assay [1] was 0.029; with vorinostat, -0.408 (active); with silmitasertib, 0.138; in assay [2] it was 0.035; in the assay with entospletinib, -0.021.

For STK17B (UniProt O94768), the values for the log2 fold change (with vorinostat; in the assay with silmitasertib; in assay [2]) were -0.221, 0.807 (active) and 0.052, respectively.

SMIM1 (UniProt B2RUZ4): the log2 fold change in the assay with vorinostat is 0.177; in the assay with silmitasertib, -0.076; in assay [2] it was 0.12; with entospletinib, 0.042.

As to SLC12A6 (UniProt Q9UHW9), the log2 fold change is 0.009 in assay [1]; 0.15 with vorinostat; -0.045 in the assay with silmitasertib; 0.003 in assay [2]; 0.013 in the assay with entospletinib.

Regarding STK26 isoform 3 (UniProt Q9P289), the log2 fold change is 0.014 in assay [2] and 0.116 with entospletinib.

With SRC isoform 2 (UniProt P12931), the log2 fold change is 0.073 with vorinostat, -0.069 with silmitasertib and -0.111 with entospletinib.

With TAF11 (UniProt Q15544), the log2 fold change in assay [1] was -0.005; in assay [2] it was 0.05; with entospletinib it was -0.073.

On to SSX5 isoform 2 (UniProt O60225), for which the log2 fold change in assay [1] was -0.111; with vorinostat, -0.059; with silmitasertib, 0.091; with entospletinib it was -0.035.

Turning to STIM1 (UniProt Q13586), the log2 fold change was 0.026 in assay [1]; 0.126 in the assay with vorinostat; -0.01 with silmitasertib; 0.018 in assay [2]; -0.025 with entospletinib.

As for SMPD2 (UniProt O60906), the log2 fold change was 0.261 with vorinostat, -1.47 (active) in the assay with silmitasertib and 0.058 with entospletinib.
